For 22 compounds, Potency results are on record in PubChem BioAssay (NCATS).

“And” between values parts separate entries of the source, which are not always exact repeats. Equal entries are not always repeated. Unmarked numbers belong to inactive results. Results filed as inconclusive are left out. The source made the active and inactive calls. The call rests on the fitted dose curve; in most records, active means well fitted curve in the direction sought with a large enough effect; inconclusive means small, poorly fitted or top-dose-only effect, or another doubt; inactive means no such curve, though single readings can be large; an effect the other way counts as inactive or inconclusive.

Experiment [1] deals with Glutathione peroxidase 1 (Homo sapiens) (UniProt P07203). In words: Primary qHTS Assay for Inhibitors of Recombinant Selenoprotein Glutathione Peroxidase 1 (GPX1) (AID 1845191). Further: nearly all actives have a fitted effect of over 65% in size. Further: potency means the concentration at half of the fitted maximal effect. In a few lines:
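Recombinant GPX1 (10 nM final) was preincubated with compound for 30 min at room temperature, then reacted with 1 mM GSH, 0.5 mM CHP, 0.5 mM NADPH and 100 nM glutathione reductase; NADPH fluorescence (340/450 nm) was read at 0 and 15 min.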
(In general: In qHTS, concentration-response curves come from the screen itself.)

The target of experiment [2] is Phospholipid hydroperoxide glutathione peroxidase GPX4 (Homo sapiens) (UniProt P36969). The experiment can be described thus: Primary qHTS Assay for Inhibitors of Recombinant Selenoprotein Glutathione Peroxidase 4 (GPX4) (AID 1845192). Further: nearly all actives have a fitted effect of over 65% in size. Further: potency means the concentration at half of the fitted maximal effect. In a few lines: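 GR-coupled readout: 100 nM GR, 1 mM GSH, 0.5 mM NADPH; NADPH fluorescence (ex 340/em 450 nm) read at t=0 and after 15 min RT. GPX4 200 nM, preincubated 30 min with compound; substrate 0.5 mM CHP.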
Sequence of Phospholipid hydroperoxide glutathione peroxidase GPX4 (Homo sapiens) (P36969 whole entry, looked up): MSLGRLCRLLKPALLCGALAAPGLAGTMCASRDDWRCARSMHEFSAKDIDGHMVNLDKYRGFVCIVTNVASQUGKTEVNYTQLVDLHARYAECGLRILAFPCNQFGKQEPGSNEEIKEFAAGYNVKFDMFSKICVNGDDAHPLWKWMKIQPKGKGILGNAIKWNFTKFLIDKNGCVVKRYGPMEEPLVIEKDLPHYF

The target of experiment [3] is Luciferin 4-monooxygenase (Photinus pyralis) (UniProt P08659). The experiment can be described thus: Primary firefly luciferase (FLuc) qHTS assay for identification of artifact compounds. (AID 1845220). Further: nearly all actives have a fitted effect of over 60% in size. In a few lines: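 Reaction readout was CCD-imaged luminescence, taken 5 min after adding 10 nM purified firefly enzyme to compound-treated wells holding 10 uM luciferin and ATP in pH 7.6 buffer.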

Experiment [4] is described as follows: Primary fluorescence-based thiol-reactive (MSTI) qHTS assay for identification of artifact compounds. (AID 1845221). Further: nearly all actives have a fitted effect of over 65% in size. Further: potency means the concentration at half of the fitted maximal effect. In a few lines:
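Thiol-reactive compounds detected by quenching of 4 uM MSTI fluorescence (525/598 nm) after 1 h room-temperature dark incubation in PBS pH 7.4, 2% DMSO. qHTS titration; percent inhibition Hill-fitted against Acetyl-MSTI/MSTI controls.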

For experiment [5], the system named is Nanoluciferase (engineered Oplophorus gracilirostris luciferase). The experiment can be described thus: Primary Nanoluciferase (NLuc) qHTS assay for identification of artifact compounds. (AID 1845222).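 Further: NLuc secreted into diluted conditioned medium of S16 cells; series mostly up to about 54 µM.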 The procedure, abridged:
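Concentration-response data were obtained by luminescence after 5 min with Nano-Glo substrate at 1:100. The enzyme was diluted S16 NLuc-expressing cell medium, preincubated with compound for 15 min at RT. Curves were fitted with a 4-parameter Hill model.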

Experiment [6] in a line: Primary redox qHTS assay for identification of artifact compounds. (AID 1845223). In a few lines: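 Amplex Red (25 uM) and HRP (250 mU/mL) in HBSS, with compounds for 15 min, then 250 uM DTT for 30 min, room temperature, dark. Fluorescence 525/598 nm read; normalized to DMSO and 10 uM DA3003; Hill fit.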
Experiment [7] in a line: Quantitative High-Throughput drug screen in 47 multiple myeloma cell lines against the NCATS MIPE library collection: FR4_PLB cell viability assay (AID 1918924; further: nearly all actives have a fitted effect of over 35% in size; further: potency means the concentration at half of the fitted maximal effect). The procedure, abridged:
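CellTiter-Glo luminescence (ATP) after 48 h compound exposure, 37C/5% CO2; 500 cells/well; MIPE 4.0 approved/investigational drugs pinned in; DMSO = 100%, media only = 0% viability.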

Sequence of Glutathione peroxidase 1 (Homo sapiens) (P07203 whole entry, looked up): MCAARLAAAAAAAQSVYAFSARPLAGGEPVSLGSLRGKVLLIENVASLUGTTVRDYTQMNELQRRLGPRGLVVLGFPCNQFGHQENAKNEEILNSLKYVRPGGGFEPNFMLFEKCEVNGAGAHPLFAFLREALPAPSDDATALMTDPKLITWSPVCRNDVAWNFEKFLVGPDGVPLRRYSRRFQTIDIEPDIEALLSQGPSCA

Consider `COc1ccc(OC)c(-c2nnc3ccc(-c4ccc(OC)c(O[C@@H]5CCOC5)c4)nn23)c1`, for which the Potency result in experiment [1], in experiment [2], in experiment [3], in experiment [4], in experiment [5] and in experiment [6] was “inactive” in each case. The Potency in experiment [7] was 11.8 µM (active).

Turning to `COc1ccc2c(OCc3nnc4ccc(-c5ccccc5)nn34)ccnc2c1`, the Potency result in experiment [1], in experiment [2], in experiment [3], in experiment [4], in experiment [5] and in experiment [6] was “inactive” throughout. Besides, the Potency result in experiment [7] was “inactive”.

Take `N#CCNC(=O)c1ccc(-c2ccnc(Nc3ccc(N4CCOCC4)cc3)n2)cc1`: the Potency entry in experiment [1], in experiment [2], in experiment [3], in experiment [5] and in experiment [6] was “inactive” throughout. Moreover, the Potency in experiment [4] is 1.5 µM (active); in experiment [7], 20.9 µM (active).

For the compound `NC(=O)Nc1cc(-c2cccc(F)c2)sc1C(=O)N[C@H]1CCCNC1`, the Potency result in experiment [1], in experiment [2], in experiment [3], in experiment [4] and in experiment [5] was “inactive” each time. Further, the Potency in experiment [7] was 0.0833 µM (active).

For the compound `COc1ccc(C(=O)CC2(O)C(=O)Nc3c(Cl)ccc(Cl)c32)cc1` (configuration not stated), the Potency entry in experiment [1], in experiment [2], in experiment [3], in experiment [4], in experiment [5] and in experiment [6] was “inactive” in each case. For the same compound, the Potency in experiment [7] is 0.833 µM (active).

On to `O=C(Nc1nc2cccc(-c3ccc(CN4CCS(=O)(=O)CC4)cc3)n2n1)C1CC1`, for which the Potency entry in experiment [1], in experiment [2], in experiment [3], in experiment [4] and in experiment [5] was “inactive” in each case. For the same compound, the Potency in experiment [7] was 9.35 µM (active).

Take `COc1cc2c(Oc3ccc4[nH]c(C)cc4c3F)ncnc2cc1OCCCN1CCCC1`: the Potency result in experiment [1], in experiment [2], in experiment [3] and in experiment [5] was “inactive” in each case.

With `C=CC(=O)N1CCC[C@@H](n2nc(-c3ccc(Oc4ccccc4)cc3)c3c(N)ncnc32)C1`, the Potency entry in experiment [1], in experiment [2], in experiment [3], in experiment [5] and in experiment [6] was “inactive” each time.

Consider `O=c1[nH]c(=O)n(C2CCCO2)cc1F` (configuration not stated), for which the Potency result in experiment [1], in experiment [2] and in experiment [7] was “inactive” throughout.

Take `COC(=O)Nc1ccc(-c2nc(N3CCOCC3)c3cnn(C4CCN(Cc5cccnc5)CC4)c3n2)cc1`: the Potency entry in experiment [1], in experiment [3], in experiment [4], in experiment [5] and in experiment [6] was “inactive” throughout. Moreover, the Potency in experiment [7] was 0.0469 µM (active).

For the compound `COc1ccc(-c2cc3c(C)nc(N)nc3n(C3CCC(OCCO)CC3)c2=O)cn1` (configuration not stated), the Potency in experiment [1] is 5.78 µM (active) and 16.1 µM (active); in experiment [7], 0.0332 µM (active). For the same compound, the Potency result in experiment [3], in experiment [4], in experiment [5] and in experiment [6] was “inactive” each time.

`CC(C)c1ccccc1Cc1cc(C(=O)Nc2ccc(S(=O)(=O)c3ccccc3C(C)(C)C)cc2)c(O)c(O)c1O`: in experiment [1], the Potency entry was “inactive”. Further, the Potency in experiment [7] is 9.35 µM (active).

For the compound `Cn1c2ccccc2c2c3c(c4c5ccccc5n(CCC#N)c4c21)CNC3=O`, the Potency entry in experiment [1], in experiment [3], in experiment [5] and in experiment [6] was “inactive” throughout. In experiment [7], the Potency is 4.69 µM (active).

On to `O=C(O)c1ccc2cc(-c3ccc(O)c(C45CC6CC(CC(C6)C4)C5)c3)ccc2c1`, for which, in experiment [1], the Potency entry was “inactive”. In addition, the Potency in experiment [7] was 23.5 µM (active).

For `O=C(O)Cn1nnc(-c2cc(N3CCC(Oc4cc(F)ccc4Br)CC3)no2)n1`, the Potency entry in experiment [1], in experiment [3], in experiment [4], in experiment [5] and in experiment [7] was “inactive” throughout.

Consider `COc1c(N2C[C@@H]3CCCN[C@H]3C2)c(F)cc2c(=O)c(C(=O)O)cn(C3CC3)c12`, for which the Potency in experiment [2] is 18 µM (active).

Consider `COc1cc(-c2nn(C3CCC(N4CCN(C(C)=O)CC4)CC3)c3ncnc(N)c23)ccc1NC(=O)c1cc2ccccc2n1C` (configuration not stated), for which the Potency entry in experiment [2], in experiment [3], in experiment [4], in experiment [5] and in experiment [6] was “inactive” each time. For the same compound, the Potency in experiment [7] is 5.26 µM (active).

For the compound `CCOC(=O)C1=C(C)NC2=C(C(=O)CC(C)(C)C2)C1c1ccc(-c2ccccc2)cc1` (configuration not stated), the Potency entry in experiment [2], in experiment [3], in experiment [4] and in experiment [6] was “inactive” each time. Moreover, the Potency in experiment [7] was 20.9 µM (active).

With `COc1cccc2nc(-c3cccs3)nc(NN3C(=O)C=C(C)C3=O)c12`, the Potency entry in experiment [1], in experiment [4], in experiment [5] and in experiment [6] was “inactive” in each case. Further, the Potency in experiment [7] was 1.87 µM (active).

`COc1ccc(CC2SC(=O)NC2=O)cc1C(=O)NCc1ccc(C(F)(F)F)cc1` (configuration not stated): the Potency result in experiment [1] and in experiment [7] was “inactive” in each case.

In the case of `CC(O)C1C(=O)N2C(C(=O)O)=C(SC3CNC(C(=O)N(C)C)C3)C(C)C12` (configuration not stated), the Potency result in experiment [2], in experiment [3], in experiment [4] and in experiment [5] was “inactive” each time.

Turning to `COc1cc2nccc(Oc3ccc(NC(=O)C4(C(=O)Nc5ccc(F)cc5)CC4)cc3)c2cc1OC`, the Potency entry in experiment [2], in experiment [3], in experiment [4], in experiment [5] and in experiment [6] was “inactive” in each case. In experiment [7], the Potency is 26.4 µM (active).
